Experimental findings from PubChem BioAssay AID602323 (The Scripps Research Institute Molecular Screening Center, 2012) are described below.

Structures are written as SMILES. Calls of active or inactive are those of the source. The rule behind the calls is not given here.

This test relates to 80kDa SH. The experiment in a line: serine hydrolase inhibition in mouse brain membranes, late-stage follow-up, selectivity assay for DAGLb inhibitor project, biochemical, gel-based competitive ABPP, fluorescence, set 2 (AID 602323). The note with it: mouse brain membrane, at 1 µM, stronger effect = higher value.
Regarding `O=C(N1CCCCC1Cc1ccccc1)n1cc(-c2ccc(-c3ccc(C(F)(F)F)cc3)cc2)nn1` (centres undefined), the inhibition – broadly, the drop in the measured response relative to a control, in per cent – was 0% (inactive).

Turning to `O=C(c1ccc(-c2cn(C(=O)N3CCCCC3Cc3ccccc3)nn2)cc1)N1CCCCC1` (centres undefined), the inhibition was 20% (inactive). The same measure for `O=C(N1CCCCC1Cc1ccccc1)n1ncc(-c2ccc(OC(F)(F)F)cc2)n1` (centres undefined): 50% (active); for `O=C(N1CCCCC1Cc1ccccc1)n1cc(-c2ccc(Br)cc2)nn1` (centres undefined): 50% (active).

Take `O=C(N1CCCCC1Cc1ccccc1)n1cc(-c2ccc(-c3ccccc3Cl)cc2)nn1` (centres undefined): the inhibition is 0% (inactive). The same measure for `O=C(N1CCCCC1Cc1ccccc1)n1cc(-c2ccc(-c3ccccc3C(F)(F)F)cc2)nn1` (centres undefined): 0% (inactive); for `O=C(N1CCCCC1Cc1ccccc1)n1cc(-c2ccccc2-c2ccccc2)nn1` (centres undefined): 80% (active). As to `O=C(N1CCCCC1Cc1ccccc1)n1cc(-c2cccc(-c3ccccc3)c2)nn1` (centres undefined), the inhibition is 0% (inactive). As to `O=C(N1CCCCC1Cc1ccccc1)n1cc(-c2ccc(-c3ccccc3CO)cc2)nn1` (centres undefined), the inhibition was 5% (inactive).

For `O=C(N1CCCCC1Cc1ccccc1)n1cc(-c2ccc(OC(F)(F)F)cc2)nn1` (centres undefined), the inhibition is 20% (inactive). On to `Cc1ccccc1-c1ccc(-c2cn(C(=O)N3CCCCC3Cc3ccccc3)nn2)cc1` (centres undefined), for which the inhibition was 0% (inactive). The same measure for `O=C(N(CCc1ccccc1)Cc1ccco1)n1cc(-c2ccc(OC(F)(F)F)cc2)nn1`: 80% (active).

As to `CC(C)(C)OC(=O)NCCCCCN(CCc1ccccc1)C(=O)n1cc(-c2ccc(OC(F)(F)F)cc2)nn1`, the inhibition is 80% (active).

In the case of `COc1ccccc1-c1ccc(-c2cn(C(=O)N3CCCCC3Cc3ccccc3)nn2)cc1` (centres undefined), the inhibition was 0% (inactive). Take `O=C(N1CCCCC1Cc1ccccc1)n1cc(-c2ccc(-c3ccoc3)cc2)nn1` (centres undefined): the inhibition is 20% (inactive). Next, `O=C(N1CCCCC1Cc1ccccc1)n1ncc(C(O)(c2ccccc2)c2ccccc2)n1` (centres undefined): 20% (inactive). Next, `O=C(c1ccc(-c2ccc(-c3cn(C(=O)N4CCCCC4Cc4ccccc4)nn3)cc2)cc1)N1CCCCC1` (centres undefined): 40% (inactive). Next, `O=C(N1CCCCC1Cc1ccccc1)n1cc(-c2ccc(-c3ccccc3OC(F)(F)F)cc2)nn1` (centres undefined): 10% (inactive); `O=C(N1CCCCC1Cc1ccccc1)n1cc(-c2ccc(-c3ccc4c(c3)OCO4)cc2)nn1` (centres undefined): 0% (inactive).

In the case of `O=C(N1CCCCC1Cc1ccccc1)n1cc(-c2ccc(-c3ccc(OC(F)(F)F)cc3)cc2)nn1` (centres undefined), the inhibition is 0% (inactive). The same measure for `CC(C)CN(CCc1ccccc1)C(=O)n1cc(-c2ccc(OC(F)(F)F)cc2)nn1`: 80% (active); for `O=C(N1CCCCC1Cc1ccccc1)n1cc(-c2ccc(-c3cccc(CO)c3)cc2)nn1` (centres undefined): 10% (inactive). Next, `O=C(N1CCCCC1Cc1ccccc1)n1cc(-c2ccc(-c3cccc(C(F)(F)F)c3)cc2)nn1` (centres undefined): 0% (inactive); `O=C(N1CCCCC1Cc1ccccc1)n1cc(-c2cc(F)cc(F)c2)nn1` (centres undefined): 80% (active).
